Records with an inconclusive call do not appear. Calls of active or inactive are those of the source. Unless noted, calls follow the shape of the dose curve; as a rule, active = well fitted curve in the direction sought with a large enough effect in the repeat runs; inconclusive = weak or mixed curves; inactive = no such curve, though single readings can be large; an effect the other way counts as inactive or inconclusive.
What was measured:
[1] = biological target: Thyrotropin receptor (Homo sapiens) (UniProt P16473); assay: qHTS assay to identify small molecule agonists of the thyroid stimulating hormone receptor (TSHR) signaling pathway (AID 1224843; calls by dose curve; also: nearly all actives have a fitted effect of over 45% in size)
Chain of Thyrotropin receptor (Homo sapiens) (P16473 whole entry, looked up): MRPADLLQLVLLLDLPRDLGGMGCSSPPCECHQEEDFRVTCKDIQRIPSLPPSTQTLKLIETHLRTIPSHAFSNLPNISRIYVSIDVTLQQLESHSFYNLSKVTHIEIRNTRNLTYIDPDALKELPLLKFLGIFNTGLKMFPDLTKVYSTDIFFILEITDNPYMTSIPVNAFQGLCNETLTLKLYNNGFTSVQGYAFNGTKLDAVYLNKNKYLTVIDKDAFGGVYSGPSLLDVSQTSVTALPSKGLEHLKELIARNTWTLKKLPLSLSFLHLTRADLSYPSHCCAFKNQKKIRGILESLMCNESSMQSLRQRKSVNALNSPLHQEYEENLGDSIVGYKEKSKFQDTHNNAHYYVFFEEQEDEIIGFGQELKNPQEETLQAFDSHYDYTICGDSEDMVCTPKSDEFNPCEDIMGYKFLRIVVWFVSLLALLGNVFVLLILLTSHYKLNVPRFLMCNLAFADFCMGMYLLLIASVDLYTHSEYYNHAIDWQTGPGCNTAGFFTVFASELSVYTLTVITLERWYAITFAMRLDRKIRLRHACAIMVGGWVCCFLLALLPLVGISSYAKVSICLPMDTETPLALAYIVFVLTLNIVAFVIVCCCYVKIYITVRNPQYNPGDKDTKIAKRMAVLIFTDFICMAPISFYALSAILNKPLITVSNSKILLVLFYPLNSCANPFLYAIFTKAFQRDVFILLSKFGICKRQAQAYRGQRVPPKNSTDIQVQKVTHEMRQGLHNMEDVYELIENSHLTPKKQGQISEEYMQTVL
Summary of the method: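 HEK293/TSHR, 800 cells/well; cpd 30 min RT; add cAMP-d2 + anti-cAMP-cryptate, 1 h RT; fluorescence read on plate reader. 15-pt titration, n=3.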

[2] = qHTS assay to identify small molecule agonists of the hypoxia (HIF-1) signaling pathway - cell viability counter screen (AID 1224844; calls by dose curve; also: nearly all actives have a fitted effect of over 50% in size)
Summary of the method: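 Cytotoxicity measured by CellTiter-Glo ATP luminescence in the wells also read for beta-lactamase signal. Cells were HRE-bla ME-180 (2,000/well, 0.5% dialyzed FBS), exposed to compounds for 17 h at 37C.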

[3] = qHTS assay to identify small molecule agonists of H2AX (AID 1224845; active = well fitted activation curve with a large enough effect in the signal ratio in the repeat runs, not every such curve was filed as active; the % refers to the signal ratio)
Summary of the method: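 Wild-type CHO-K1 cells, plated overnight, exposed 3hr at 37C to 15 concentrations (0.76% DMSO final). Lysed, then HTRF anti-pH2AX (S139) cryptate and anti-H2AX-d2 antibodies, 24 hr room temperature; 665/620 nm emission read.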

[4] = qHTS assay to identify small molecule agonists of the hypoxia (HIF-1) signaling pathway (AID 1224846; active = well fitted activation curve with a large enough effect in the signal ratio in the repeat runs, not every such curve was filed as active; the % refers to the signal ratio)
Summary of the method: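 Compounds added to ME-180 cells carrying hypoxia-response-element beta-lactamase reporter (0.5% dialyzed FBS, 5 h preplating), 17 h at 37C; agonist activity detected by CCF4-AM B/G FRET read-out.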

[5] = qHTS assay to identify small molecule agonists of H2AX - cell viability counter screen (AID 1224847; calls by dose curve; also: top concentration of the series differs between compounds; nearly all actives have a fitted effect of over 30% in size)
Summary of the method: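 After overnight plating of 1000 CHO-K1 cells per well, a 15-concentration compound series was applied for 3 hr at 37C. Luminescence from CellTiter-Glo, read following 30 min at room temperature, reflected cell viability.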

[6] = qHTS RealTime-Glo MT Cell Viability Assay in HepG2 cells - 24 hour (AID 1224867); also: nearly all actives have a fitted effect of over 50% in size
Summary of the method: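 Tox21 10K library screened in qHTS format on HepG2 cells carrying RealTime-Glo reagents. Compounds were added after a 5 h preincubation, and the luminescent signal from continuous culture was measured repeatedly during 40 h treatment.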

[7] = qHTS assay to identify small molecule antagonists of the estrogen related receptor (ERR) signaling pathway from Tox21 library (AID 1224848); also: nearly all actives have a fitted effect of over 50% in size; also: potency is read from the fitted curve at half-maximal effect
Summary of the method: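 Compounds dissolved in DMSO are pin-transferred onto ERR reporter cells (2,000 per well) that have settled for 6 h at 37 C. Plates then incubate 18 h at 37 C before ONE-Glo luciferase reagent and a luminescence read 30 min later.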

[8] = qHTS assay to identify small molecule agonists of the estrogen related receptor (ERR) signaling pathway from Tox21 library (AID 1224849; calls by dose curve; also: nearly all actives have a fitted effect of over 15% in size); details: ERR reporter cell line, ONE-Glo luciferase, 18 h; at 92.4 µM (top of the series) unless noted
Summary of the method: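 Luminescent agonist read-out (One-Glo, 30-minute room-temperature incubation) following 18-hour compound treatment at 37 C of the ERR cell line, which had been plated 6 hours before dosing.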

[9] = qHTS RealTime-Glo MT Cell Viability Assay in HEK293 cells - 32 hour (AID 1224868); also: top concentration of the series differs between compounds; nearly all actives have a fitted effect of over 50% in size
Summary of the method: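 Luminescence generated by NanoLuc from substrate produced by living HEK293 cells served as the viability signal. Each value reflects the reading at its stated time point during continuous 40 h compound exposure at 37 C.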

[10] = A CellTox Green Cytotoxicity Assay to monitor cytotoxicity in HEK293 cells - 0 hour (AID 1224869); also: nearly all actives have a fitted effect of over 50% in size
Summary of the method: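 Fluorescence from a DNA-binding dye excluded by viable cells was measured repeatedly in the same HEK293 wells (600 cells/well) during continuous compound exposure at 37 C. Each assay gives one read point: 0, 8, 16, 24, 32 or 40 h.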
% is scaled to controls: 0 for no effect and ±100 for the full control effect.

O=C1c2ccccc2C(=O)C1c1ccc2ccccc2n1
inactive: Potency [1] | Potency [2] | Potency [3] | outcome [4] | Potency [5] | outcome [6]

CCCC(=O)OCc1ccccc1
inactive: Potency [1] | Potency [2] | Potency [3] | outcome [4] | Potency [5] | Potency [7] | activity change, positive = activation [8] 0.0767% | outcome [6] | Potency [9] | Potency [10]

CCCCCCCCCCCCCCCCN
inactive: Potency [1] | Potency [2] | Potency [3] | outcome [4] | Potency [5] | outcome [6] | Potency [9]

CC(C(=O)O)c1ccc(/C=C2\CCCCC2=O)cc1 (stereo not drawn)
inactive: Potency [1] | Potency [2] | Potency [3] | outcome [4] | Potency [5] | outcome [6] | Potency [9] | Potency [10]

CCCCCCCCCCCCCCCCCCCl
inactive: activation [1] -0.25% [at 8.39 µM] | activity change, negative = cytotoxicity [2] 0.227% [at 6.97 µM] | activation (H2AX phosphorylation) [3] -0.95% [at 14 µM] | activation [4] 0.175% [at 7.01 µM] | activity change, negative = cytotoxicity [5] 2.91% [at 14 µM] | activity, negative = inhibition [7] 23.3% [at 8.39 µM] | activity change, negative = cytotoxicity [6] 1.13% [at 6.97 µM] | activity change, negative = cytotoxic [9] -2.36% [at 6.97 µM] | cytotoxicity [10] 0.805% [at 6.97 µM]

O=C(Cl)c1ccc(F)c(Cl)c1
inactive: Potency [1] | Potency [2] | Potency [3] | outcome [4] | Potency [5] | Potency [7] | activity change, positive = activation [8] -7.97% | outcome [6] | Potency [10]

O=C(N[C@@H](Cc1ccccc1)[C@@H](O)C(=O)N1C[C@@H](O)[C@@H](O)C1)c1cc2cc(Cl)ccc2[nH]1
inactive: Potency [1] | Potency [2] | Potency [3] | outcome [4] | Potency [5] | outcome [6] | Potency [10]
active: Potency [7] 54.5 µM

C=Cc1ccc(C=C)cc1
inactive: Potency [1] | Potency [2] | Potency [3] | outcome [4] | Potency [5] | Potency [7] | activity change, positive = activation [8] 3.76% | outcome [6] | Potency [9] | Potency [10]

CC(=O)Nc1cccc(N)c1
inactive: Potency [1] | Potency [2] | Potency [3] | outcome [4] | Potency [5] | Potency [7] | activity change, positive = activation [8] -3.33% | outcome [6] | Potency [9] | Potency [10]

Nc1ccc(F)cc1F
inactive: Potency [1] | Potency [2] | Potency [3] | outcome [4] | Potency [5] | outcome [6] | Potency [9] | Potency [10]

CC(=O)Nc1ccn(C2COC(COC(=O)c3ccccc3)O2)c(=O)n1 (stereo not drawn)
inactive: Potency [1] | Potency [2] | Potency [3] | outcome [4] | Potency [5] | Potency [7] | outcome [6] | Potency [9] | Potency [10]

CC(COc1ccccc1)NC(C)C(O)c1ccc(O)cc1 (stereo not drawn)
inactive: Potency [1] | Potency [2] | Potency [3] | outcome [4] | Potency [5] | Potency [7] | activity change, positive = activation [8] 0.415% [at 42.5 µM] | outcome [6] | Potency [9] | Potency [10]

O=C(Nc1ccccc1)c1cc([N+](=O)[O-])ccc1Cl
inactive: Potency [1] | Potency [2] | Potency [3] | outcome [4] | Potency [5] | outcome [6] | Potency [9] | Potency [10]
active: Potency [7] 54.5 µM

O=C(c1ccco1)N1CCNCC1
inactive: Potency [1] | Potency [2] | Potency [3] | outcome [4] | Potency [5] | Potency [7] | activity change, positive = activation [8] 3.89% [at 42.5 µM] | outcome [6] | Potency [9] | Potency [10]

CC(C)Cc1nccs1
inactive: Potency [1] | Potency [2] | Potency [3] | outcome [4] | Potency [5] | outcome [6] | Potency [9] | Potency [10]

CC(=O)OCC(=O)[C@@]1(O)CC[C@H]2[C@@H]3CCC4=CC(=O)C=C[C@]4(C)[C@@]3(F)[C@@H](O)C[C@@]21C
inactive: Potency [1] | Potency [2] | Potency [3] | outcome [4] | Potency [5] | outcome [6] | Potency [9] | Potency [10]

OCCOc1cccc(OCCO)c1
inactive: Potency [1] | Potency [2] | Potency [3] | outcome [4] | Potency [5] | Potency [7] | outcome [6] | Potency [9] | Potency [10]

OCCc1ccncc1
inactive: Potency [1] | Potency [2] | Potency [3] | outcome [4] | Potency [5] | Potency [7] | activity change, positive = activation [8] 1.06% | outcome [6] | Potency [9] | Potency [10]

C=CC(=O)OCCCCCCCCCC
inactive: Potency [1] | Potency [2] | Potency [3] | outcome [4] | Potency [5] | Potency [7] | activity change, positive = activation [8] 2.6% | outcome [6] | Potency [9] | Potency [10]

CCCCCC1CCC(=O)O1 (stereo not drawn)
inactive: Potency [1] | Potency [2] | Potency [3] | outcome [4] | Potency [5] | Potency [7] | outcome [6] | Potency [9] | Potency [10]

CCCCCCCCOCCCN
inactive: Potency [1] | Potency [2] | Potency [3] | outcome [4] | Potency [5] | outcome [6] | Potency [9] | Potency [10]

CC(O)CN (stereo not drawn)
inactive: Potency [1] | Potency [2] | Potency [3] | outcome [4] | Potency [5] | Potency [7] | activity change, positive = activation [8] 0.61% | outcome [6] | Potency [9] | Potency [10]

CCC[Si](OC)(OC)OC
inactive: Potency [1] | Potency [2] | Potency [3] | outcome [4] | Potency [5] | Potency [7] | activity change, positive = activation [8] -6.41% | outcome [6] | Potency [9] | Potency [10]

CCOc1ccc(NC(C)=O)cc1N
inactive: Potency [1] | Potency [2] | Potency [3] | outcome [4] | Potency [5] | Potency [7] | activity change, positive = activation [8] 8.88% | outcome [6] | Potency [9] | Potency [10]

CC(C)(C)N
inactive: Potency [1] | Potency [2] | Potency [3] | outcome [4] | Potency [5] | outcome [6] | Potency [9] | Potency [10]
